Screening results from PubChem.
Mtb betalactam: beta-lactam sensitization of Mtb H37Rv; M. tuberculosis H37Rv growth with meropenem, percent inhibition; inhibition, % at 25 µM; 330,000 compounds, 0.27% hits; AID 434955; call rule not given here;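 note: growth measured after seven days incubation then overnight dye step; 0% = bacteria only wells and 100% = bacteria with antibiotic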
GDH-TPI counter-1: GDH-TPI coupled enzyme inhibition counter-screen | GDH-TPI coupled enzyme counterscreen, NADH absorbance | inhibition, % at 4.8 µM | 360,000 compounds, 1.2% hits | AID 588335; in the data active = inhibition above about 30%;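 note: 0% = DMSO wells and 100% = wells lacking the enzyme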
UGM FP inh: inhibitors of M. tuberculosis UDP-galactopyranose mutase; P9WIQ1; purified UGM, fluorescence polarization probe displacement; inhibition, % at 10 µM; 320,000 compounds, 0.06% hits; AID 504406; in the data active = inhibition above about 10%, passing the limit was not always enough
Rv3671c inh: inhibitors of M. tuberculosis serine protease Rv3671c; P9WHR9; inhibition, % at 5.96 µM; 320,000 compounds, 0.048% hits; AID 2606; in the data active = inhibition above about 38%;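 note: extracellular domain of Rv3671c used as enzyme; 0% = enzyme with DMSO and 100% = no enzyme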
Target sequence (P9WHR9 whole entry, looked up, the tested form may be a part): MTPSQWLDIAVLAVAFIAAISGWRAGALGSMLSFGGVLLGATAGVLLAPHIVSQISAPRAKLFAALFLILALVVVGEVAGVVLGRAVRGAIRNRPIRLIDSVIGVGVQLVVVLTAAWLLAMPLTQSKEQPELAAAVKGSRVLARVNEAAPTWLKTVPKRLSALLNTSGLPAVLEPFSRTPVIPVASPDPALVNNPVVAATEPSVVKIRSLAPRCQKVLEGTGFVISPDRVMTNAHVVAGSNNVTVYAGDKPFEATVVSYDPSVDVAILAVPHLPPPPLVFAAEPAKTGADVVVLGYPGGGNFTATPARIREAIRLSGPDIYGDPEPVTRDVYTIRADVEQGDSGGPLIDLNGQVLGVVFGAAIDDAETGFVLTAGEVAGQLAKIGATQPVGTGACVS
Mtb FBA inh: Mtb fructose-bisphosphate aldolase inhibition; 360,000 compounds, 2.3% hits; purified M. tuberculosis FBA, fluorescence read-out; inhibition, % at 1 µM; P9WQA3;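 note: 0% = vehicle and 100% = reference inhibitor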
Mtb FBA confirm: Mtb FBA inhibition, confirmed. shares compounds with Mtb FBA inh. purified M. tuberculosis FBA, fluorescence read-out. inhibition, % at 1 µM. 5,600 compounds, 78% hits. AID 651616;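 note: 0% = vehicle wells and 100% = reference inhibitor wells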
GDH-TPI counter-2: GDH-TPI inhibition counter-screen for FBA inhibitors. shares compounds with Mtb FBA inh. GDH-TPI coupled enzyme counterscreen, fluorescence. inhibition, % at 1 µM. 5,600 compounds, 81% hits. AID 652141; in the data active = inhibition above about 10%
* = called active by the depositor; · = not tested or not shown; + = active, no number. The list is not random: actives were taken first. Their share in the collection is about 3.5%. Cut-off read from the data, not from the text of the source, unless noted: active = inhibition above about 27%; inactive = the rest.

SMILES | Mtb betalactam | GDH-TPI counter-1 | UGM FP inh | Rv3671c inh | Mtb FBA inh | Mtb FBA confirm | GDH-TPI counter-2
COc1ccc2c(c1OC)C(=O)N1C(C(=O)O)Cc3c([nH]c4ccccc34)C21 (configuration not stated) | 2 | 0 | 1 | -16 | 36* | 107* | 89*
Cc1ccn2c(NC3CCCCC3)c(-c3cccc(SC4CCCCC4)c3)nc2c1 | 28 | 2 | 3 | -3 | 21 | · | ·
Cc1ccc2[nH]c(-c3cccc(N)c3)cc2c1 | 11 | 9 | -2 | 12 | 43* | 152* | 128*
O=C(O)/C=C\C(=O)Nc1ccccc1C(=O)NC1CCCCC1 | -1 | 7 | -2 | 5 | 52* | -2 | -4
Cc1nnc(SCC(=O)Nc2nccs2)n1N | -12 | 16 | 1 | -5 | 3 | · | ·
O=C(CNC(=O)c1cccc(F)c1)N/N=C/c1ccc(O)c([N+](=O)[O-])c1 | 0 | 22 | 1 | 9 | -4 | · | ·
Fc1cccc2sc(Nc3nc4c(F)cccc4s3)nc12 | 4 | 17 | 2 | -4 | 16 | · | ·
COc1ccc(CCNC(=O)CS(=O)(=O)c2cn(CC(=O)N(C(C)C)C(C)C)c3ccccc23)cc1OC | -6 | 2 | 2 | 4 | 0 | · | ·
COc1ccc(C(O)Cc2nccn2C)cc1 (configuration not stated) | -6 | 7 | 0 | 0 | 0 | · | ·
CCOc1c2ccc(C(=O)NCc3ccco3)cc2nn1CCOC | -4 | 6 | 0 | 11 | 39* | + | +
CCN(C(=O)COC(=O)c1oc2ccc(OC)cc2c1C)C1CCS(=O)(=O)C1 (configuration not stated) | · | 4 | · | · | 60* | 112* | 121*
COc1cccc(F)c1C(C[N+](=O)[O-])c1c(N)n(C)c(=O)n(C)c1=O (configuration not stated) | 100 | 7 | -3 | 1 | 2 | · | ·
O=C(O)C1CC=C(Cl)CC1C(=O)NC1CCCCC1 (configuration not stated) | -8 | 4 | 0 | -3 | 28* | 160* | 108*
O=C(c1cc(-c2ccco2)nc2ccccc12)N1CCN(Cc2ccccc2)CC1 | 1 | 0 | 0 | -3 | 50* | 138* | 148*
CC(C)CNC(=O)COC(=O)c1cc(Cl)cc(Cl)c1N | 8 | -1 | 2 | 1 | 78* | + | +
CCOC(=O)c1sc(NC(C)=O)nc1C | 0 | -2 | 1 | 1 | 0 | · | ·
CC(C)(C)C(=O)c1sc2nc(-c3cccs3)cc(C(F)(F)F)c2c1N | -11 | -1 | 4 | 11 | 30* | 49* | 47*
COc1ccc(CCc2nnc(CCC(=O)NCC3CCCO3)o2)cc1 (configuration not stated) | -12 | 12 | 0 | -1 | 0 | · | ·
O=C(CCn1c(=O)c2ccccc2n(Cc2cc(=O)n3ccccc3n2)c1=O)NCc1ccco1 | 6 | 8 | -1 | -13 | 6 | · | ·
CCOC(=O)Cn1c2ccccc2c2nc3ccccc3nc21 | 19 | 15 | -1 | 3 | -1 | · | ·
CCCN(CCC)c1nc2ccccc2nc1C(C#N)C(=O)OCCOC (configuration not stated) | -4 | 7 | · | -13 | -5 | · | ·
COc1cccc(/C=C/C(=O)OC(C)C(=O)Nc2c(C)n(C)n(-c3ccccc3)c2=O)c1 (configuration not stated) | -2 | 4 | 3 | -4 | 29* | 122* | 101*
Cn1c(=O)c2cc(NC(=O)Nc3cccnc3)ccc2n1-c1ccc(C(C)(C)C)cc1 | · | 5 | · | · | 31* | 27 | 14*
Cc1cc(OCC(=O)NCC2CCC(C(=O)O)CC2)c2c3c(c(=O)oc2c1)CCC3 (configuration not stated) | -5 | 15 | 0 | 0 | 20 | · | ·
CNC(=O)C1(C)Cc2c(-c3ccc4c(c3)OCO4)ccnc2O1 (configuration not stated) | · | 2 | · | · | 49* | + | +
SMILES | Mtb betalactam | GDH-TPI counter-1 | UGM FP inh | Rv3671c inh | Mtb FBA inh | Mtb FBA confirm | GDH-TPI counter-2
CCN1CCN(c2cc(=O)n3ccccc3n2)CC1 | 3 | 13 | 6 | 2 | 7 | · | ·
CCOC(=O)N(NC(=O)C(O)(C(C)C)C(C)C)c1ccccc1 | -1 | 7 | 1 | -1 | 101* | 47* | 55*
O=C1Nc2ccc3sc4ccccc4c3c2C1=O | 9 | 6 | 0 | -11 | -1 | · | ·
c1ccc(-n2nnnc2SCc2cn3cccnc3n2)cc1 | -4 | 6 | · | -9 | 43* | 76* | 57*
COCCCNC(=S)NCCCNc1nc2cc(C)cc(C)c2cc1C#N | 48 | 0 | 0 | -3 | 47* | 6 | -7
CC1CCN(S(=O)(=O)c2ccc3c(c2)N(CC(=O)N(C)Cc2ccco2)C(=O)CO3)CC1 | -1 | 2 | -1 | 2 | -2 | · | ·
CN(C)CCNC(=O)c1cccc(-c2cccc3nncn23)c1 | · | 0 | · | · | 71* | 134* | 88*
O=C(CN1C(=O)NC2(CCCCCCC2)C1=O)NCc1ccc(Cl)cc1 | 5 | 6 | -2 | 0 | 0 | · | ·
